The values that follow come from PubChem BioAssay AID1986 (Sanford-Burnham Center for Chemical Genomics, 2009).

This test in a line: cell-free HIV fusion peptide-binding blockers – biochemical, uHTS, fluorescence dequenching, primary screen (AID 1986). To be noted: 30 min, stronger effect = higher value.
Where [1] appears, read: measured here: repeat confirmation average inhibition, at 18.6 µM.

In all, about 290,000 compounds went through this assay and about 890 (0.31%) were called active. Rule as the data show it: active = inhibition mostly above about 52% (no sharp cut-off); inactive = mostly below about 76%. What follows is part of a selection rich in actives, with near analogues and random picks from the rest.

The inhibition is the drop in the measured response relative to a control, in per cent. For the molecule `Cc1ccc(S(=O)(=O)Nc2nc(-c3ccc(F)cc3)cs2)cc1`, the inhibition (at 20 µM) was 20% (inactive). The same measure, in the same setting: the figure for `Cc1c(NC(=O)c2cccs2)c(=O)n(-c2ccccc2)n1C` is -1.2% (inactive).

For `CCOC(=O)CC1C(=O)NCCN1c1nc2ccc(C)cn2c(=O)c1/C=C1\SC(=S)N(C(C)CC)C1=O` (centres undefined), the inhibition (at 20 µM) was 148% (inactive).

Regarding `Cc1ccc2c(c1)c(N=O)c(O)n2Cc1ccc(Cl)cc1`, where the note is “at 20 µM”, the inhibition is -0.1% (inactive). The same measure, in the same setting: the figure for `CC1CCN(c2ccc3nnc(CCC(=O)N4CCN(c5ccccc5F)CC4)n3n2)CC1` is 0.3% (inactive); for `Cc1cc(-c2ccccc2)n2ncnc2n1` it is 0.4% (inactive); for `CCc1ccccc1N(C(=O)CCC(=O)Nc1cc(C)on1)C(C(=O)NC1CCCC1)c1ccco1` (centres undefined) it is 0.8% (inactive). Still for that read-out and setting: next, `CCN(CC)CCN(Cc1cc2cc3c(cc2[nH]c1=O)OCCO3)C(=S)NC`: 2.5% (inactive); `CC(C)(C)c1ccc(OC(=O)N2CCOCC2)cc1`: 1.1% (inactive); `COc1ccc(C)cc1-n1nnnc1SCC1CCCO1` (centres undefined): 1% (inactive). Consider `CCOC(=O)c1c(/N=C/C2=C(O)CCCC2=O)sc2c1CCCC2`, for which the inhibition (at 20 µM) was -0.2% (inactive).

Regarding `C=CCn1c(CCC(O)COCCC)n[nH]c1=S` (centres undefined), the inhibition (at 20 µM) is -0.8% (inactive).

With `COc1c2ccccc2c(OC)c2ccccc12`, the inhibition (at 20 µM) was 1.5% (inactive).

As for `COc1ccc(/C=C2\SC(=Nc3ccccc3OC)NC2=O)cc1`, the inhibition (at 20 µM) was 7.1% (inactive).

On to `O=C(Nc1nc(-c2ccco2)c(-c2ccco2)s1)C1CC(=O)N(c2ccc3c(c2)OCCO3)C1` (centres undefined), for which the inhibition (at 20 µM) is 59.5% (active). Turning to `O=C(NNC(=S)NC1CCCCC1)c1ccccc1O`, the inhibition (at 20 µM) was 3.3% (inactive).

On to `Cc1ccc(NC(=O)Cn2cnc3sc(C(=O)NCc4ccco4)c(C)c3c2=O)cc1Cl`, for which the inhibition (at 20 µM) is -1.5% (inactive). Same read-out and setting: the figure for `CCOc1ccc(C(=O)Nc2ccc3c(c2)C(=O)NC3=O)cc1` is 2.2% (inactive); for `CCN1CCN(Cc2c(O)ccc3c2O/C(=C\C=C\c2ccccc2)C3=O)CC1` it is 53.7% (active). Same read-out and setting: next, `CC1CCCN(C2(O)C(=O)Nc3ccc(Cl)cc32)C1` (centres undefined): -0.9% (inactive); `CCOC(=O)c1ccc(N2C(=O)c3n[nH]c(-c4ccco4)c3C2c2cccc([N+](=O)[O-])c2)cc1` (centres undefined): 14.6% (inactive). Regarding `Cc1cc(O)c(C=Nc2ccc(N3CCOCC3)cc2)c(C)c1Cl`, the inhibition reads like this: (at 20 µM) 80.4% (active); under setting [1], 73.9%. With `COc1ccc(C)cc1S(=O)(=O)NC1CCCCCC1`, the inhibition (at 20 µM) was -1.6% (inactive). Regarding `Cc1cccc2c(N=O)c(O)[nH]c12`, for the setting “at 20 µM”, the inhibition was 17.9% (inactive). The same measure, in the same setting: next, `Cc1ccc2c(c1)C1C=CCC1C(C(=O)O)N2` (centres undefined): 62.4% (active). The same measure, in the same setting: the figure for `O=C(CSc1nnc(SCc2ccccc2)s1)N/N=C/C=C\c1ccco1` is 51.3% (active). The same measure, in the same setting: the figure for `CCOC(=O)c1cnc2c(ccc3ccccc32)c1NCCN(C)C` is -0.1% (inactive). Consider `CC(=O)c1cc(NC(=O)c2cccc(C(F)(F)F)c2)c(=O)oc1C`, for which, under “at 20 µM”, the inhibition was 0.8% (inactive). `Fc1ccc(OCCCCCCN2CCCC2)cc1`: the inhibition (at 20 µM) is 0.7% (inactive).

`N#CC1=C(N)n2c(s/c(=C\c3ccco3)c2=O)=C(C#N)C1c1ccco1` (centres undefined): the inhibition (at 20 µM) is 26% (inactive).

For the molecule `CCN(CC)C(=O)Cn1c(C)c(/C=C/c2cc[n+](C)cc2)c2ccccc21`, the inhibition is 115% (active) (at 20 µM) and 54.5% under setting [1]. Regarding `C=CCN=C1S/C(=C\c2ccc(N(C)C)cc2)C(=O)N1CC=C`, the inhibition (at 20 µM) was 2.1% (inactive).

For the molecule `COc1cccc(OC)c1C(=O)NC(=O)Nc1c(F)c(F)c(F)c(F)c1F`, for the setting “at 20 µM”, the inhibition was 0.3% (inactive). The same measure, in the same setting: next, `CCN1C(=O)/C(=C\N2CCCc3ccccc32)SC1=S`: 3.7% (inactive). The same measure, in the same setting: next, `Clc1ccc(Cn2c(/C=C/c3ccco3)nc3ccccc32)cc1`: 58.4% (active). Still for that read-out and setting: next, `Oc1oc(-c2ccccc2)nc1C=Nc1ccccc1`: -1.4% (inactive).

Consider `COc1ccc2nc(N/C(=N/S(=O)(=O)c3cccs3)c3ccccc3Cl)sc2c1`, for which the inhibition (at 20 µM) was 30.6% (inactive). The same measure, in the same setting: the figure for `O=C(N/N=C/c1ccncc1)c1cc(C2CC2)nc2ccccc12` is -0.8% (inactive). In the case of `CC[n+]1ccc(/C=C/c2c[nH]c3ccccc23)cc1`, the inhibition runs as follows: (at 20 µM) 97.2% (active); under setting [1], 77.7%.

As for `O=C(Nc1ccc(F)cc1)c1oc2ccccc2c1NC(=O)C1CC1`, the inhibition (at 20 µM) is -0.2% (inactive).

`N#C/C(=C/c1ccc(-c2ccc(Br)cc2)o1)C(=O)NC1CCCCC1`: under “at 20 µM”, the inhibition was 3.7% (inactive). On the same count and under the same terms, the figure for `CSc1nc(-c2ccco2)cc(-c2ccccc2)c1C#N` is -1.1% (inactive); for `O=C(CCl)Nc1cc(S(=O)(=O)N2CCOCC2)ccc1N1CCOCC1` it is 1% (inactive); for `CC(C(=O)O)N1C(=O)/C(=C/C=C/c2ccco2)SC1=S` (centres undefined) it is 88.9% (active). Still for that read-out and setting: the figure for `Cn1cc(CN2CCN(CC(C)(C)C)C(CCO)C2)c2ccccc21` (centres undefined) is 2.5% (inactive); for `CC(CCc1ccccc1)NC(=O)CSc1cccc[n+]1[O-]` (centres undefined) it is 2.5% (inactive); for `CCN(CC)c1ccc(/C=C/c2cc(-c3ccccc3)c3ccccc3n2)cc1` it is 96.8% (active). On the same count and under the same terms, the figure for `O=C1c2ccccc2-c2onc3c(N4CCN(CCO)CC4)cc(N4CCN(C(=O)c5ccco5)CC4)c1c23` is 5.9% (inactive); for `Clc1ccc(Cn2cc(/C=N/n3cnnc3)c3ccccc32)c(Cl)c1` it is -3% (inactive).

On to `CC(C(=O)Nc1ccc(O)cc1C(=O)O)N1C(=O)/C(=C\c2cccs2)SC1=S` (centres undefined), for which the inhibition runs as follows: (at 20 µM) 50.1% (inactive); under setting [1], 46.3%.
